Assay results from PubChem BioAssay (NCATS).
Records with an inconclusive call do not appear. Where a call stands in place of a potency, no number is given. Calls of active or inactive are those of the source. Unless noted, the call rests on the fitted dose curve; in most records, active means well fitted curve in the direction sought with a large enough effect; inconclusive means small, poorly fitted or top-dose-only effect, or another doubt; inactive means no such curve, though single readings can be large; an effect the other way counts as inactive or inconclusive.

Experiments:
[1] = qHTS for differential inhibitors of proliferation of Plasmodium falciparum line D10 (AID 1877);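 further: parasites grown with compound for 72 h before DNA staining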; further: potency means the concentration at half of the fitted maximal effect
[2] = qHTS for differential inhibitors of proliferation of Plasmodium falciparum line W2 (AID 1883); conditions: Potency: Plasmodium falciparum W2 proliferation inhibition;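 further: parasites grown with compound for 72 h before lysis and staining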; further: potency means the concentration at half of the fitted maximal effect
[3] = target: ATP-dependent DNA helicase Q1 (Homo sapiens) (UniProt P46063); experiment: qHTS Validation Assay for Inhibitors of RecQ-Like Dna Helicase 1 (RECQ1) (AID 2353)
Chain of ATP-dependent DNA helicase Q1 (Homo sapiens) (P46063 whole entry, looked up): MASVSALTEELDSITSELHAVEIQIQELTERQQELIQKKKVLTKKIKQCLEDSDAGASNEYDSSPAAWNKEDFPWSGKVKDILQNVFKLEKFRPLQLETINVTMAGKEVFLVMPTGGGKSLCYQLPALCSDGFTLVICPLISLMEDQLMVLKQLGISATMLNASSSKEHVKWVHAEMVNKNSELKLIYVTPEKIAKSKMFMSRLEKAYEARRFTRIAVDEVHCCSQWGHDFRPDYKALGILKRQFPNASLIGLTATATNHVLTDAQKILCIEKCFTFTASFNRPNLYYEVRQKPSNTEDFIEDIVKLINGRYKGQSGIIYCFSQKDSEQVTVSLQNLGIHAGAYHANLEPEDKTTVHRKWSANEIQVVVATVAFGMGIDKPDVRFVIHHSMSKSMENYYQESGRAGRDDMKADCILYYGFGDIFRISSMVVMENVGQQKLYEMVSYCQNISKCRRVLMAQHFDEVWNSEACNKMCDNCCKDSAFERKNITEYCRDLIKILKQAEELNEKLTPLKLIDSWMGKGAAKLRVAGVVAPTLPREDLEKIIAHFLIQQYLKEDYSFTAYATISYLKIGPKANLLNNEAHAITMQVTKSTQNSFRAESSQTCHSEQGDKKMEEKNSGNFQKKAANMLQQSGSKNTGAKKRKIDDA
Method in brief: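 RECQ1T1 50 nM; forked duplex (20 bp + 30-nt ss tails) 200 nM, ATP 2 mM final; pH 8.0, 2 mM MgCl2, 2.5 ug/ml poly(dI-dC); 15 min compound preincubation; discontinuous kinetic read over 2 h at RT.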

[4] = Cytometric Cell-Based qHTS for Inhibitors of the mTORC1 Signaling Pathway in MEF (Tsc2-/-, p53-/-) Cells (AID 2660);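 further: Tsc2 and p53 null MEFs carrying empty vector with compound for 24 h; percent of cells above a phospho-rpS6 to PI ratio cutoff in each well; series mostly up to about 38 µM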
Method in brief: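 Cells are plated, treated with compound for 24 hrs at 37 degree Celsius, then fixed, blocked and immunostained for phospho-rpS6 Ser235/236. Propidium iodide counterstain follows. Per-well % positive cells is derived from the PI-normalized phospho-S6 signal.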

[5] = High Content Imaging Cell-Based qHTS for Inhibitors of the mTORC1 Signaling Pathway in MEF (Tsc2-/-, p53-/-) Cells (AID 2666);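 further: percent of cells scored positive for phospho-rpS6 Ser235/236 immunostaining by imaging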
Method in brief: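 MEF Tsc2-/- p53-/- (empty vector), DMEM/10% FBS; cpd 24 h 37 °C; PFA fix, Alexa-488 p-rpS6 S235/236 Ab, Hoechst; imaged; rapamycin-defined inhibition; % positive cells/well.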

[6] = High Content Imaging Cell-Based qHTS for Inhibitors of the mTORC1 Signaling Pathway in MEF Cells (AID 2667);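 further: Tsc2-/- p53-/- MEFs stably re-expressing wild-type Tsc2 exposed 24 h; series mostly up to about 38 µM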
Method in brief: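 Read-out is the share of phospho-rpS6-positive cells per well, from Hoechst-normalized Alexa-488 Ser235/236 staining imaged on IN Cell. Cells: WT Tsc2-expressing Tsc2-/-, p53-/- MEFs exposed to compound for 24 hrs.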

[7] = Cytometry Cell-Based qHTS for Inhibitors of the mTORC1 Signaling Pathway in MEF cells (AID 2668); further: potency means the concentration at half of the fitted maximal effect
Method in brief: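 MEFs (Tsc2-/-, p53-/- stably expressing WT Tsc2) treated 24 h at 37 degree Celsius, fixed, stained with Alexa-488 anti-phospho-rpS6 Ser235/236 and propidium iodide; Acumen laser scanning. Reported as % positive cells, phospho-S6 normalized to PI.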

[8] = Validation screen for small molecules that induce DNA re-replication in MCF 10A normal breast cells (AID 463097); further: nearly all actives have a fitted effect of over 60% in size
Method in brief: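 MCF 10A cells exposed to compound 48 hr at 37 C, 5% CO2, then Hoechst-stained 40 min. Laser-scanning imaging of nuclear DNA content (405 nm ex, 500-530 nm em); re-replication scored as rise in nuclei with elevated fluorescence intensity.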

[9] = target: Ubiquitin carboxyl-terminal hydrolase 2 (Homo sapiens) (UniProt O75604); experiment: qHTS Validation Assay for Inhibitors of Ubiquitin-specific Protease USP2a Using CHOP2 as the Reporter (AID 463106)
Chain of Ubiquitin carboxyl-terminal hydrolase 2 (Homo sapiens) (O75604 whole entry, looked up): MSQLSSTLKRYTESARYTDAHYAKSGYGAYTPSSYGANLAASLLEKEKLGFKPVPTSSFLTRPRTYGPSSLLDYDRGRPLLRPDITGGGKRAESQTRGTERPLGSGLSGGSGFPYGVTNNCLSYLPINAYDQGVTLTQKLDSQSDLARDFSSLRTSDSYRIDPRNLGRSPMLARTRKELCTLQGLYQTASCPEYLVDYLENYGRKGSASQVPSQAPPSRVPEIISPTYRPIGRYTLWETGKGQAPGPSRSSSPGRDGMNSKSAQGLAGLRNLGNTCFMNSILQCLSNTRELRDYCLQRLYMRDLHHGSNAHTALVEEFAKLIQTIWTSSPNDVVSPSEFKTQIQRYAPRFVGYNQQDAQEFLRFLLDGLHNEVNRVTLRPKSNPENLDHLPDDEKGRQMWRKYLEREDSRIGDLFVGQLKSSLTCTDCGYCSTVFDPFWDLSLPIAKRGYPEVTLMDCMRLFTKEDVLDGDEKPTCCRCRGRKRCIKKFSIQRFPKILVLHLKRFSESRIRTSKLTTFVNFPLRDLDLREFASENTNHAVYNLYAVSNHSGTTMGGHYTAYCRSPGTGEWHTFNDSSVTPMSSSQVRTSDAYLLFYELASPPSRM
Method in brief: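 Fluorescence read-out at Ex 485nm/Em 531nm after 60min RT, following addition of 25nM Ub-CHOP2 plus 25nM reporter substrate to USP2 core (10nM) pretreated 30min with compound. Data normalized to NEM full inhibition; concentration-response curves fitted.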

[10] = target: DNA polymerase III PolC-type (Bacillus subtilis (strain 168)) (UniProt P13267); experiment: qHTS Validation Assay for the Inhibitors of DNA Replication in Gram-Positive Bacteria (AID 485295);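 further: PicoGreen fluorescence of double-stranded DNA made on primed circular M13 template; series mostly up to about 57 µM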
Chain of DNA polymerase III PolC-type (Bacillus subtilis (strain 168)) (P13267 whole entry, looked up): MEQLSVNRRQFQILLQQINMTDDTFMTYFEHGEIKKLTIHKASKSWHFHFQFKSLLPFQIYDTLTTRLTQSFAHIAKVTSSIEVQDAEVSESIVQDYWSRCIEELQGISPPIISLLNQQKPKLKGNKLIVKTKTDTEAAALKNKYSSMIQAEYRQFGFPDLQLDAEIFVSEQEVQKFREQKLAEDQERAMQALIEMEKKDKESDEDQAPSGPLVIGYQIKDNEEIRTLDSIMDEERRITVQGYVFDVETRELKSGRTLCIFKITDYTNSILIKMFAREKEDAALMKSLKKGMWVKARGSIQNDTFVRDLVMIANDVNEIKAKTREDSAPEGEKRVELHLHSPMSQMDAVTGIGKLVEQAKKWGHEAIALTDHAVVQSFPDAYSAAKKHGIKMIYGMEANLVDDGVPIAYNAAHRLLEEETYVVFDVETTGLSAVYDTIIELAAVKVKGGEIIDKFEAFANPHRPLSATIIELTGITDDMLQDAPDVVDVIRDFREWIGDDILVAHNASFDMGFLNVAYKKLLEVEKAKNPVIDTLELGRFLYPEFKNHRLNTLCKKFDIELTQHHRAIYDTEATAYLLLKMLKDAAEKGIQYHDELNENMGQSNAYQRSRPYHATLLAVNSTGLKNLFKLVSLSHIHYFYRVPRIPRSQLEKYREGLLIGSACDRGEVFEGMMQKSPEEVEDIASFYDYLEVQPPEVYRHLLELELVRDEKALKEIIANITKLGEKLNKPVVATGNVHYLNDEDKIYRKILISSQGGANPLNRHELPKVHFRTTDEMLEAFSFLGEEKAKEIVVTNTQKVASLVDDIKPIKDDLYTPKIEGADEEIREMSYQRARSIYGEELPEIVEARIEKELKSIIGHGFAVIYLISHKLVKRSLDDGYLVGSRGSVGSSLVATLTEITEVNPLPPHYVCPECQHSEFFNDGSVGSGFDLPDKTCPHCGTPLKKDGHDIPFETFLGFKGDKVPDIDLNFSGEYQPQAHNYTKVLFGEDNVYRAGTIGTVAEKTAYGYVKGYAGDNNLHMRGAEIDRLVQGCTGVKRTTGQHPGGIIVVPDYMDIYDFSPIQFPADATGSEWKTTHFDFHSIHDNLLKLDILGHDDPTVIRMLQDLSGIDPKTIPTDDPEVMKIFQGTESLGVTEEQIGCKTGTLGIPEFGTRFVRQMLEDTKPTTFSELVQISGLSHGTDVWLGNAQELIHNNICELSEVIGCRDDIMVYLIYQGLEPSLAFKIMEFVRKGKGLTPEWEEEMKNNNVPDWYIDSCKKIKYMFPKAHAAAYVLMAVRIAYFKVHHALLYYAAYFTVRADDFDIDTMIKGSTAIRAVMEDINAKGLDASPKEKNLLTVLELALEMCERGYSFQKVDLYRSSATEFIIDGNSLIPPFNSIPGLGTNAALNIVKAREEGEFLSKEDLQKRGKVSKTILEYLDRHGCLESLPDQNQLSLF
Method in brief: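 Reconstituted B. subtilis Pol III holoenzyme (PolC, beta clamp, SSB, primase) preincubated with compound, then M13Gori single-stranded circular template with dNTPs/NTPs added; room temperature reaction. Stopped with EDTA/PicoGreen; dsDNA fluorescence read, EDTA as full-inhibition control.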

[11] = target: Tumor susceptibility gene 101 protein (Homo sapiens) (UniProt Q99816); experiment: qHTS Validation Assay for Iinhibitors of HIV-1 Budding by Blocking the Interaction of PTAP/TSG101 (AID 485342; calls by dose curve)
Chain of Tumor susceptibility gene 101 protein (Homo sapiens) (Q99816 whole entry, looked up, the tested form may be a part): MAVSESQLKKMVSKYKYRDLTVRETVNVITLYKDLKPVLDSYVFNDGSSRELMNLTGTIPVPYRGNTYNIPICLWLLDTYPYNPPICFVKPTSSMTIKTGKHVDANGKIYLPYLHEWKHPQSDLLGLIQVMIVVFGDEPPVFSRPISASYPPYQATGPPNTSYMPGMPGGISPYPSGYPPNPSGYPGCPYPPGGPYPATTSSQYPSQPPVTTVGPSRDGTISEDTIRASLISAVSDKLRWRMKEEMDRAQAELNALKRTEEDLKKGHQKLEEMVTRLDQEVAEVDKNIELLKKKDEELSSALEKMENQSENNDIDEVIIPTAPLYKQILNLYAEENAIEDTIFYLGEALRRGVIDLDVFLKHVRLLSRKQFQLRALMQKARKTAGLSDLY
Method in brief: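 Tsg101 binding domain (10 uM) with FITC-labeled PTAP peptide (50 nM) in HEPES pH 7.5 buffer, 20 min at r.t. with compounds. Binding measured by fluorescence polarization.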

[12] = qHTS for differential inhibitors of proliferation of Plasmodium falciparum line Dd2 (AID 1882); conditions: Potency: Plasmodium falciparum Dd2 proliferation inhibition; further: nearly all actives have a fitted effect of over 65% in size; further: potency means the concentration at half of the fitted maximal effect
Method in brief: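 SYBR Green DNA fluorescence (ex 485, em 535 nm) after overnight lysis quantifies parasite growth; compound exposure lasted 72 h at 37 C on infected red cells at 2.5% hematocrit, 0.3% parasitemia (final). Artemisinin 0.29 uM and vehicle wells define normalization.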

[13] = qHTS for differential inhibitors of proliferation of Plasmodium falciparum line HB3 (AID 1886); conditions: Potency: Plasmodium falciparum HB3 proliferation inhibition;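 further: parasites grown with compound for 72 h before SYBR Green readout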; further: potency means the concentration at half of the fitted maximal effect
[14] = target: Ferritin light chain (Equus caballus) (UniProt P02791); experiment: qHTS Validation Assay for Identification of Novel General Anesthetics (AID 2323); further: series mostly up to about 77 µM
Chain of Ferritin light chain (Equus caballus) (P02791 2-175 limits assumed): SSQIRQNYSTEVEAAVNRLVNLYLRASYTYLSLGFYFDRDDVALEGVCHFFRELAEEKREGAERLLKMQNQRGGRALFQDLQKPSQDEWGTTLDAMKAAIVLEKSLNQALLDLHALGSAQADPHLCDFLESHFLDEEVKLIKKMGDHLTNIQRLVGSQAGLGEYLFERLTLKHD
Method in brief: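 Horse-spleen apoferritin (10 uM) in PBS with 50% saturated 1-aminoanthracene; compounds pin-transferred, 10 min at room temperature. Fluorescence read at 380/535 nm, normalized to free 1-AMA and 1-AMA/apoferritin values; four-parameter Hill fit.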

[15] = qHTS Assay for Modulators of Human Peripheral Myelin Protein 22 (PMP22) Expression/Activity (AID 1967; active means well fitted curve in the direction sought with a large enough effect in the signal ratio; the % refers to the signal ratio)
Method in brief: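 Mouse MSC80 Schwann cells carrying Pmp22 promoter–green click beetle luciferase plus EF-alpha–red luciferase control, dosed 24 h at 37 °C. Dual-filter luminescence, overlap-corrected; %Activity from green/red ratio normalised to untreated cells, concentration-response curves fitted.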

[16] = qHTS Validation Assay to Find Inhibitors of Chronic Active B-Cell Receptor Signaling (AID 485345; active means well fitted curve in the direction sought with a large enough effect in the main read-out, with a control signal flat, not every such curve was filed as active)
Method in brief: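 TMD8 ABC-DLBCL cells stably carrying doxycycline-inducible IkappaBalpha–green luciferase fusion plus unfused red luciferase; compounds 46 uM to 3 nM, 4 h at 37C with doxycycline. Corrected green/red luminescence ratio normalized to 10 uM MG-132 and basal cell wells; curves fitted.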

[17] = target: RecQ-like DNA helicase BLM (Homo sapiens) (UniProt P54132); experiment: qHTS Validation Assay for Inhibitors of Bloom's syndrome helicase (BLM) (AID 2364); further: potency means the concentration at half of the fitted maximal effect
Chain of RecQ-like DNA helicase BLM (Homo sapiens) (P54132 whole entry, looked up): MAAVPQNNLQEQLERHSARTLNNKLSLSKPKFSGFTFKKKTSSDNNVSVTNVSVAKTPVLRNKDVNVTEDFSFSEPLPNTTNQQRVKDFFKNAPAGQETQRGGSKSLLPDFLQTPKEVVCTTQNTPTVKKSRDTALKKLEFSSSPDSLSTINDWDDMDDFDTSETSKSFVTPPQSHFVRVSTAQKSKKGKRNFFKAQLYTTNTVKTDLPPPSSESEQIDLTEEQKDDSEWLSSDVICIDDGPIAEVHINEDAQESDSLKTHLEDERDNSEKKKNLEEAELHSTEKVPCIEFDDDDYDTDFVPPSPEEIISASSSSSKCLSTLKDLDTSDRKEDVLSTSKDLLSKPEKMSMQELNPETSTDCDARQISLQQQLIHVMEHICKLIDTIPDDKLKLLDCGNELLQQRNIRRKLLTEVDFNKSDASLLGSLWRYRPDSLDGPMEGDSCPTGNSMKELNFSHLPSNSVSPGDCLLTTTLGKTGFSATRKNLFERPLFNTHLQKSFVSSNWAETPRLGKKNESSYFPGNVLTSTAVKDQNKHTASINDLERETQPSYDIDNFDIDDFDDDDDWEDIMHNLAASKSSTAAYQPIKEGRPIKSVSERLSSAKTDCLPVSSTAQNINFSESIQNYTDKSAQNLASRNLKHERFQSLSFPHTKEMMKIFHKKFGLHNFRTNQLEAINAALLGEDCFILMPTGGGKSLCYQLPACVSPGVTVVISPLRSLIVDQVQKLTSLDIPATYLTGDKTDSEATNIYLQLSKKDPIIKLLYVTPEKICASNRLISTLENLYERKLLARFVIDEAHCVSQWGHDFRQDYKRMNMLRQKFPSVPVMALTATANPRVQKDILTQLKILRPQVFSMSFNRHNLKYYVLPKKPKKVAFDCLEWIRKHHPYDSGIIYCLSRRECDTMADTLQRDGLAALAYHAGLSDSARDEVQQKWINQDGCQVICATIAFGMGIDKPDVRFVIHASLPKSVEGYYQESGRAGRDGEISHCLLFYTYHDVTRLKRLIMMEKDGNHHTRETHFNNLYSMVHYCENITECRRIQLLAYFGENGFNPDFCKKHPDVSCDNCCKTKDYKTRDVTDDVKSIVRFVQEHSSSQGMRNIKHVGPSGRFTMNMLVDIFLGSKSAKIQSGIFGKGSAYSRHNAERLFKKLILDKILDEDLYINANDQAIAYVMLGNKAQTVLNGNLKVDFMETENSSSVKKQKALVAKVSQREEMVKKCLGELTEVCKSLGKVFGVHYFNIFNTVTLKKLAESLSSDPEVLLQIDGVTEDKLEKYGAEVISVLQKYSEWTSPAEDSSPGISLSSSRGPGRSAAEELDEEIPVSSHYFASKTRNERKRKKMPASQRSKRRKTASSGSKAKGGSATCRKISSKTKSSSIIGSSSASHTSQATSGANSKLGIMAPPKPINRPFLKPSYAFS
Method in brief: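 50 nM BLM preincubated 15 min at room temperature with compound in pH 8.0 Tris buffer containing 2.5 ug/ml poly(dI-dC); started with 200 nM TAMRA/BHQ-2 forked duplex and 2 mM ATP (final). Unwinding read as TAMRA fluorescence increase, two reads 2 h apart.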

SMILES | Potency [1] | Potency [2] | Potency [3] | outcome [4] | Potency [5] | Potency [6] | Potency [7] | Potency [8] | Potency [9] | Potency [10] | outcome [11] | Potency [12] | Potency [13] | Potency [14] | outcome [15] | outcome [16] | Potency [17]
O=c1ccc2c(OCCCCc3ccccc3)c3ccoc3cc2o1 | 12.6 µM (active) | 10 µM (active) | inactive | inactive | inactive | inactive | inactive | inactive | inactive | inactive | inactive |  |  |  |  |  | 
O=c1[nH]c2ccccc2c2ccccc12 |  |  | inactive | inactive | inactive | inactive | inactive | inactive | inactive |  |  | inactive | inactive | inactive |  |  | 
CC1=C(/C=C/C(C)=C/C=C/C(C)=C\C(=O)O)C(C)(C)CCC1 |  | 8.91 µM (active) | inactive | inactive | inactive | inactive |  | inactive |  | inactive |  | 10 µM (active) | 10 µM (active) |  |  |  | 
OC[C@H]1O[C@@H](n2cnc3cncnc32)[C@H](O)[C@@H]1O |  |  | inactive | inactive | inactive | inactive | inactive | inactive | inactive | inactive | inactive | inactive |  | inactive | inactive | inactive | 
[N-]=[N+]=Nc1ccc(C(=O)CSC[C@H](NC(=O)CC[C@H](N)C(=O)O)C(=O)NCC(=O)O)cc1 | inactive |  |  | inactive | inactive | inactive | inactive |  |  |  | inactive |  | inactive |  |  |  | 28.2 µM (active)
N#C/C(=C\c1ccc(O)c(O)c1)C(=O)NCCc1ccccc1 |  | 10 µM (active) | inactive | inactive | inactive |  | 10.4 µM (active) |  | inactive | inactive | inactive | 11.2 µM (active) | 11.2 µM (active) |  |  |  | 
CCN(CC)CCCCCCCCOC(=O)c1cc(OC)c(OC)c(OC)c1 |  | 3.55 µM (active) | inactive | inactive | inactive | inactive |  | inactive | inactive | inactive | inactive | 8.91 µM (active) |  | inactive |  |  | inactive
Cn1c(=O)[nH]c2ncn(C)c2c1=O |  | inactive | inactive | inactive | inactive | inactive | inactive | inactive | inactive | inactive | inactive | inactive | 12.6 µM (active) | inactive |  | inactive | 
Cc1cccc(C(=O)NCN2CCN(c3ccccc3C#N)CC2)c1 | inactive |  | inactive | inactive | inactive | inactive | inactive |  | inactive | inactive | inactive |  | inactive |  |  | inactive | 
Fc1ccc(CN(C2=NCCN2)c2c(Cl)cccc2Cl)cc1 |  | 3.55 µM (active) | inactive | inactive | inactive | inactive | inactive | inactive | inactive | inactive | inactive | 7.94 µM (active) |  | inactive |  | inactive | inactive
O=S(=O)(c1cccc2c(Cl)cccc12)N1CCCNCC1 |  | 1.58 µM (active) | inactive | inactive | inactive | inactive | inactive |  | inactive |  | inactive | 4.47 µM (active) |  |  |  | inactive | inactive
O=c1oc(Cl)c(Cl)c2ccccc12 | inactive |  | inactive |  |  |  |  |  |  |  | inactive |  | inactive |  |  |  | 
